Among all 410,000 compounds or so, about 6,400 (1.6%) were called active. Not shown: some 20% with an inconclusive outcome. Calls follow the shape of the dose curve; as a rule, active = well fitted inhibition curve with a large enough effect; inconclusive = small, poorly fitted or top-dose-only effect; inactive = no such curve, though single readings can be large or run the other way. The list comes from a sample in which actives are over-represented; it also holds similar structures and randomly drawn compounds.
These compounds were tested against Glucagon-like peptide 1 receptor (Homo sapiens) (UniProt P43220) (assay: qHTS of GLP-1 Receptor Inverse Agonists (Inhibition Mode)). Conditions: HEK293 GLP-1R CRE-luciferase, luminescence, 24 h, GLP-1R form is constitutively active; series mostly up to 38.3 µM; activity change, negative = inhibition: at the top concentration.
In short: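 HEK293 cells stably co-expressing constitutively active GLP-1R and a cAMP-responsive luciferase reporter were seeded in DMEM with 10% Nu serum, given compounds after 12 h, and incubated 24 h at 37 deg C. Luminescence was then read.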
% is scaled to controls: 0 for no effect and ±100 for the full control effect; potency is read from the fitted curve at half-maximal effect.
Also: nearly all actives have a fitted effect of over 55% in size.

Chain of Glucagon-like peptide 1 receptor (Homo sapiens) (P43220 whole entry, looked up): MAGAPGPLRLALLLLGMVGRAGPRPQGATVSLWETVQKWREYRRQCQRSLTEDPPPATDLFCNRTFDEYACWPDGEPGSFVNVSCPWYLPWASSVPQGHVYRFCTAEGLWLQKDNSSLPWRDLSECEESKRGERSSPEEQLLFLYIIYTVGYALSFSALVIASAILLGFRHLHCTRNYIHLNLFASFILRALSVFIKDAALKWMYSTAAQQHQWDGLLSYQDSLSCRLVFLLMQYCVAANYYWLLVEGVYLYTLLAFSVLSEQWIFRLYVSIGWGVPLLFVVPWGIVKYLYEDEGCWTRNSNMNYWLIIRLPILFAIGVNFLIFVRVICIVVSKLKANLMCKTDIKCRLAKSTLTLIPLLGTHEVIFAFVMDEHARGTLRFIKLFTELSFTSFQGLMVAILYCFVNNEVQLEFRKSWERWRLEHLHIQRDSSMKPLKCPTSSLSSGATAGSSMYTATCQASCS

| SMILES | activity change, negative = inhibition | Potency |
| --- | --- | --- |
| c1ccc(-c2csc(N3CCc4ccccc4C3)n2)cc1 | 3.39% (inactive) | – |
| CCOC(=O)C1(CCOc2ccccc2)CCN(C(=O)c2cncs2)CC1 | 9.36% (inactive) | – |
| Cc1cccc([C@@H]2[C@@H]3C(=O)N(Cc4ccccc4)C(=O)[C@@H]3[C@]3(Cc4ccc(Cl)cc4)C(=O)N(c4cccc(Cl)c4)C(=O)N23)c1 | -13.2% (inactive) | – |
| CCN1C[C@@H]2[C@@H]3C(=O)N(Cc4ccccc4)C(=O)[C@@H]3[C@](C)(C1=O)N2C(=O)c1ccc(C(C)(C)C)cc1 | 1.29% (inactive) | – |
| CC(Nc1nc(N2CCN(CCO)CC2)nc2ccccc12)c1ccccc1 (configuration not stated) | – | 4.47 µM (active) |
| Cc1ccc(NC(=O)[C@H](Cc2ccccc2)NC(=O)CC[C@H]2O[C@@H](n3ccc(=O)[nH]c3=O)[C@H](O)[C@@H]2O)cc1C | 24.1% (inactive) | – |
| Fc1ccccc1COc1cccc2cccnc12 | -24% (inactive) | – |
| Cc1c(C(=O)Nc2ccccn2)oc2ccc(Br)cc12 | 7.51% (inactive) | – |
| CC1(C2CC2)NC(=O)N(CC(=O)N2CCN(c3ccccc3F)CC2)C1=O (configuration not stated) | 3.81% (inactive) | – |
| CCOC(=O)CSc1nccc(N(C)C)c1C#N | 4.71% (inactive) | – |
| OC(COc1ccc2c(c1)CCC2)CN1CCN(c2cccc(Cl)c2)CC1 (configuration not stated) | – | 10 µM (active) |
| COc1ccccc1C(=O)Nc1ccc(C)c(S(=O)(=O)N2CCCCC2)c1 | – | 14.1 µM (active) |
| Cc1ccc(OCCOc2cccc(/C=N/NC(N)=O)c2)cc1 | 58.1% (inactive) | – |
| CCCCc1ccc(S(=O)(=O)NC(=O)C2(C)CCN2C(=O)c2c(C)noc2C)cc1 (configuration not stated) | 20.7% (inactive) | – |
| COc1ccc(C(CNC(=O)c2ccc(S(=O)(=O)Nc3ccccc3F)cc2)N(C)C)cc1 (configuration not stated) | -1.55% (inactive) | – |
| COc1ccc([C@H]2N[C@]3(CCCN(Cc4ccco4)C3=O)[C@H]3C(=O)N(C)C(=O)[C@@H]23)cc1 | 12% (inactive) | – |
| Cc1noc(C)c1S(=O)(=O)N(C)C[C@H]1OCCCC[C@@H](C)Oc2ccc(NC(=O)CCCN(C)C)cc2C(=O)N([C@H](C)CO)C[C@@H]1C | 1.02% (inactive) | – |
| COc1cccc(NC(=O)C2(C)CCN2C(=O)CCC2CCCC2)c1 (configuration not stated) | -23.3% (inactive) | – |
| Cc1cc(C)c(S(=O)(=O)NN=C2c3ccccc3[C@H]3Cc4csc[n+]4[C@@H]23)c(C)c1 | 18.1% (inactive) | – |
| CCCCCCNC(=O)O[C@]12C[C@@H](C(=O)OC)[C@@H](C(=O)OC)C[C@@]1(O)CN(S(=O)(=O)c1ccc(C)cc1)C2 | -28.7% (inactive) | – |
| O=C1Nc2ccccc2-n2nnnc2C1N1CCN(c2cccc(C(F)(F)F)n2)CC1 (configuration not stated) | -22% (inactive) | – |
| CCN1CCN(CCNC(=O)c2ccc3c(c2)NC(=O)/C(=C\c2cccc(Cl)c2)S3)CC1 | -23.7% (inactive) | – |
| O=C1[C@H]2[C@@H](c3ccc(C(F)(F)F)cc3)N[C@]3(CCCN(Cc4ccc(Cl)cc4)C3=O)[C@H]2C(=O)N1Cc1ccccc1 | – | 4.47 µM (active) |
| Nc1nonc1-n1nnc(C(=O)N/N=C/C2CCCCC2)c1-c1ccccc1 | 22.9% (inactive) | – |
| O=C(O)C(=Cc1ccc([N+](=O)[O-])cc1)CCc1ccccc1 | 3.42% (inactive) | – |

| SMILES | activity change, negative = inhibition | Potency |
| --- | --- | --- |
| O=C(NN=Cc1ccccc1O)NN=Cc1ccccc1O | -23.4% (inactive) | – |
| O=C(Nc1ccccc1)c1ccccc1Br | 27.6% (inactive) | – |
| Cc1cc(OCC(=O)Nc2nccs2)c2c(C)c(C)c(=O)oc2c1 | -12.1% (inactive) | – |
| CC(=O)Nc1cncc(-c2ccccc2CO)n1 | 7.46% (inactive) | – |
| CCSc1nsc(NC(=O)Nc2ccccc2OC)n1 | – | 11.2 µM (active) |
| CCCN(CCC)CCNC(=O)c1cc2c(C)nc3ccccc3c2o1 | -23.1% (inactive) | – |
| CCNC(=O)C1CCCN(C(=O)c2ccc(OC)cc2OC)CC1 (configuration not stated) | 20.1% (inactive) | – |
| CC(C)c1cc(C(=O)O)n[nH]1 | 0% (inactive) | – |
| CCOC(=O)N1CCN(C(=O)c2nn(-c3ccc(C)cc3)c(=O)c3c2c2ccccc2n3C)CC1 | -23.3% (inactive) | – |
| COc1ccc(C(CNC(=O)COc2ccc([N+](=O)[O-])cc2)N2CCCCC2)cc1 (configuration not stated) | -38.2% (inactive) | – |
| Cc1ccc(S(=O)(=O)N2C[C@@H](C)[C@]3(C2)[C@H](O)[C@H](OC(=O)NCc2ccccc2)C[C@H]2C(=O)N(c4ccccc4)C(=O)[C@H]23)cc1 | -29.8% (inactive) | – |
| CCOC(=O)C1CCc2nc3ccccc3c(=O)n21 (configuration not stated) | 1.08% (inactive) | – |
| Cc1ccc(C(=O)Nc2c(-c3ccccc3)[nH][nH]c2=O)cc1 | 8.15% (inactive) | – |
| CC(C)C1CCN(C(=O)C2CCC(=O)N(C3CCCCCC3)C2)CC1 (configuration not stated) | 4.55% (inactive) | – |
| CCCCn1nnnc1C(c1cccc(OC)c1OC)N1CCN(C/C=C/c2ccccc2)CC1 (configuration not stated) | – | inactive |
| CCc1cccc(NC(=O)CSc2nccn2C)c1 | 0.0761% (inactive) | – |
| O=C(CCNS(=O)(=O)c1ccc(Br)cc1)NCC1CCCO1 (configuration not stated) | 0.853% (inactive) | – |
| Cc1cccc(C(=O)OCC(=O)Nc2sccc2C(N)=O)c1C | -14.6% (inactive) | – |
| O=C(C1CCN(S(=O)(=O)c2cccs2)CC1)N1CCCCCC1 | 0% (inactive) | – |
| CCc1cc(C(=O)c2ccc(OC)cc2)c(NC(=O)CN2CCN(C)CC2)s1 | – | 4.47 µM (active) |
| CCN(CC)CCN(C(=O)c1ccc2c(c1)CCCC2)c1nc2c(OC)cccc2s1 | – | 11.2 µM (active) |
| Cc1ccc(C)c(NC(=S)NNC(=O)c2csc(C)c2)c1 | 3.02% (inactive) | – |
| CC(=O)c1nn(-c2ccc(OC(F)(F)F)cc2)nc1Nc1ccccc1 | 27.9% (inactive) | – |
| O=C1c2ccccc2C(c2nc3ccccc3[nH]2)N1c1ccccc1 (configuration not stated) | 19.2% (inactive) | – |
| CN(C)S(=O)(=O)c1cccc(NC(=O)Cc2ccsc2)c1 | 31.4% (inactive) | – |

| SMILES | activity change, negative = inhibition | Potency |
| --- | --- | --- |
| COc1cccc(C(NC(C)=O)c2nc(-c3ccccc3OC)cs2)c1 (configuration not stated) | -12.1% (inactive) | – |
| CN1c2ccc(C=O)c3c(C=O)ccc(c23)N(C)C1(C)C | – | 12.6 µM (active) |
| CCCNC(=O)C[C@@H]1CC[C@@H]2[C@H](COC[C@H](O)CN2C(=O)c2cc(Cl)cc(Cl)c2)O1 | 10.5% (inactive) | – |
| CC(C)CCC(=O)Nc1cc(S(=O)(=O)N2CCOCC2)ccc1N1CCCC1 | 8.82% (inactive) | – |
| CCc1cccc(C)c1NS(=O)(=O)c1cc(Br)cnc1N | – | 10 µM (active) |
| OCc1ccc(OCCCOc2cccc3cccnc23)cc1 | 25.8% (inactive) | – |
| Cn1nc(-c2ccccc2)c(CO)c1Sc1ccccc1 | -24% (inactive) | – |
| O=S(=O)(Cc1ccccc1)c1nc2ccccc2n1Cc1ccccn1 | 0.0124% [at 7.66 µM] (inactive) | – |
| CCCC(=O)NC(Nc1ccccc1OC)C(Cl)(Cl)Cl (configuration not stated) | 0% (inactive) | – |
| C[C@H]1CN([C@@H](C)CO)C(=O)CCCn2nncc2CO[C@@H]1CN(C)Cc1ccc(Oc2ccccc2)cc1 | -3.26% (inactive) | – |
| CCOC(=O)C1(S(=O)(=O)c2ccc(Cl)cc2)CCN(Cc2ccccc2)CC1 | -22.8% (inactive) | – |
| CC(C)N(C(=O)[C@H]1C[C@H](CC(=O)NC(C)(C)C)C(=O)N2CCc3c([nH]c4ccc(Cl)cc34)[C@]12C)C(C)C | – | 11.2 µM (active) |
| COc1ccc(-c2cn3cccnc3n2)cc1 | 20.6% (inactive) | – |
| Cc1cc(=O)c2ccc(NC(=O)c3ccccc3)cc2[nH]1 | 21.1% (inactive) | – |
| Cc1cc(Cl)ccc1OCCCC(=O)Nc1cccc(-n2cnnn2)c1 | – | 10 µM (active) |
| CC(C)c1cc(Cn2c3ccccc3c(=O)n2C(C)Cn2cc(C3CC3)nn2)on1 (configuration not stated) | 7.54% (inactive) | – |
| CC(=O)NC(c1ccccc1)c1nc(-c2ccccc2C)cs1 (configuration not stated) | 19.8% (inactive) | – |
| CCOC(=O)C1(CCOC)CCN(Cc2ccc(C(=O)OC)cc2)CC1 | -8.63% (inactive) | – |
| COC(=O)c1ccc(NCC(=O)c2ccccc2)cc1 | 4.32% (inactive) | – |
| O=S1(=O)CC(N2CCN(CCO)CC2)CN1Cc1cn(Cc2cccc(Cl)c2)nn1 (configuration not stated) | 13.8% (inactive) | – |
| COc1cc(C(O)c2nc(-c3cnn(C)c3)cs2)ccc1F (configuration not stated) | -19.5% (inactive) | – |
| Nc1nc(CSc2nnnn2-c2ccccc2)nc(Nc2ccccc2)n1 | 25.2% (inactive) | – |
| COc1ccc2sc(-c3ccc(S(C)(=O)=O)cc3)c(-c3ccc(C(N)=O)cc3)c2c1 | -10.9% (inactive) | – |
| O=C(NCc1ccccn1)[C@@H]1CCCN1C(=O)[C@@H]1CCCN1C(=O)c1ccccc1 | 21% (inactive) | – |
| COc1ccc(-c2ccc(CN3C(CC(C)C)C(=O)N(Cc4cn(CC5CCCCC5)nn4)CCS3(=O)=O)cc2)cc1 (configuration not stated) | – | 10 µM (active) |

| SMILES | activity change, negative = inhibition | Potency |
| --- | --- | --- |
| O=C(c1[nH]ncc1-c1ccc(Cl)cc1)C1CO1 (configuration not stated) | – | 11.2 µM (active) |
| COc1ccc(Sc2ccc(NC(=O)c3cccc(Cl)c3)cc2C#N)cc1 | -0.552% (inactive) | – |
| Cc1ccc(-n2c(C)cc(C(=O)CSc3nnc4ccccn34)c2C)cc1 | – | 8.91 µM (active) |
| CC(C)c1c(C(=O)N/N=C/c2ccccc2C(=O)O)nnn1-c1nonc1N | -9.57% (inactive) | – |
| Cc1ccc(S(=O)(=O)N(Cc2nc(-c3ccc(Cl)cc3)no2)C2CCCCC2)cc1 | – | 10 µM (active) |
| CC1(C)NC(=O)N(CC(=O)Nc2ccc(-c3ccccc3)cc2)C1=O | – | inactive |
| CCC1=Nc2cc(C(=O)NCCN3CCCC3)ccc2Sc2ccc(C)cc21 | – | 3.55 µM (active) |
| Cc1ccc2c(c1)N(C(=O)Nc1ccc(Br)cc1F)CCO2 | 3.59% (inactive) | – |
| CN(C)C(CNC(=O)c1cccc(C#N)c1)c1ccco1 (configuration not stated) | -28.8% (inactive) | – |
| CCCCn1nnnc1C(c1ccccc1)N1CCN(c2ccccc2OC)CC1 (configuration not stated) | -26.8% (inactive) | – |
| O=C(/C=C/[C@H]1O[C@@H](n2ccc(=O)[nH]c2=O)[C@H](O)[C@@H]1O)NCc1ccccn1 | 1.39% (inactive) | – |
| O=C(c1ccccc1)C(O)(CN1CCCCC1)c1ccccc1 (configuration not stated) | 7.83% (inactive) | – |
| CC(C)CC1C(=O)N(Cc2cn(Cc3ccco3)nn2)CCS(=O)(=O)N1Cc1ccc(-c2ccc(Cl)c(Cl)c2)cc1 (configuration not stated) | – | 10 µM (active) |
| O=C(CSc1nnc2ccccn12)c1ccccc1 | 11.5% (inactive) | – |
| O=C(Nc1cc(C(F)(F)F)ccc1Cl)c1nc2ccccc2nc1N1CCCCC1 | 0.167% (inactive) | – |
| COc1ccc(-c2nc3ccccc3n2CCC(C)C)cc1OC | – | 8.91 µM (active) |
| O=C(COC(=O)c1ccc(S(=O)(=O)N2CCCCCC2)cc1)Nc1ccccc1C(F)(F)F | 22% (inactive) | – |
| CCCCNC(=O)c1nc(C2CCN(S(=O)(=O)c3ccc(F)c(F)c3)CC2)oc1-c1cccc(C(F)(F)F)c1 | 28.4% (inactive) | – |
| O=C(COC(=O)CSc1ccccc1)Nc1ccc(F)cc1F | -0.781% (inactive) | – |
| CC(C)[C@H](NC(=O)c1ccccc1F)C(=O)Nc1cccc(S(=O)(=O)N2CCOCC2)c1 | -8.55% (inactive) | – |
| COc1ccccc1-n1c(SCC(=O)Nc2ccc(Cl)cc2)nc(O)c(Cc2ccccc2)c1=O | -20.6% (inactive) | – |
| CCCCN1C(=O)C(CC(=O)NCc2cccs2)CC(C(=O)N2CCOCC2)=C1C (configuration not stated) | 10.4% (inactive) | – |

— PubChem BioAssay AID624417 (National Center for Advancing Translational Sciences (NCATS), 2012)
